Experimental findings from PubChem BioAssay are described below.

Calls of active or inactive are those of the source.

Test [1] relates to Plasmodium falciparum Sir2 (PF13_0152, Sir2A). Briefly: pfSir2 binders on small-molecule microarrays, primary screen, biochemical, small-molecule microarray, 635 nm fluorescence (AID 1098).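 Note: score merges spot fluorescence intensity with its signal-to-noise ratio.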 As to conditions: small-molecule microarray binding, fluorescence 635 nm; higher = more signal.
The nature of test [2]: small-molecule microarray binders of probe aDKK1, primary screen, biochemical, biotinylated probe, 635/667 nm fluorescence (AID 1099).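 Note: score merges 667nm spot fluorescence with signal to noise across triplicate slides; reference of the scale not given here.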 As to conditions: higher = more signal.
A short description of test [3]: small-molecule microarray binders of probe aCHRDL2, primary screen, biochemical, biotinylated probe, 635/667 nm fluorescence (AID 1100). To be noted: higher = more signal.
The nature of test [4]: splicing luciferase reporter signal modulators, primary screen, spliceosome inhibition project, cell-based, HEK293, splice +/- reporter (AID 1101).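 Note: HEK293 cells carrying a splicing-competent luciferase reporter gene; test concentration not given here.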 As to conditions: luminescence, 24 h, higher = more signal, called active from +8 up or from −8 down.
In test [5] the target is Fibroblast growth factor 10 (Homo sapiens) (UniProt O15520). As to the kind of experiment: FGF10 binders on small-molecule microarrays, primary screen, biochemical, small-molecule microarray, 635 nm fluorescence (AID 1102). To be noted: FGF10 binding, fluorescence 635 nm, higher = more signal.
In test [6] the test system is glycogen synthase kinase-3 (GSK3A per assay name; protocol says GSK3B). As to the kind of experiment: GSK3 binders on small-molecule microarrays, primary screen, biochemical, small-molecule microarray, 635 nm fluorescence, GSK3A (AID 1103). Note: the record names both GSK3A and GSK3B. As to conditions: small-molecule microarray binding, fluorescence 635 nm; higher = more signal.
For test [7], the target named is Epidermal growth factor receptor (Homo sapiens) (UniProt P00533). As to the kind of experiment: EGFR binders on small-molecule microarrays, primary screen, biochemical, small-molecule microarray, 635 nm fluorescence (AID 1104).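 Note: score merges 667 nm emission intensity with spot signal to noise over triplicate slides.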 As to conditions: EGFR binding, higher = more signal.
The target in test [8] is Follistatin-related protein 3 (Homo sapiens) (UniProt O95633). Briefly: FSTL3 binders on small-molecule microarrays, primary screen, biochemical, small-molecule microarray, 635 nm fluorescence (AID 1105).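 Note: score merges emission near 667 nm and signal to noise per printed spot across three slides.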 As to conditions: FSTL3 binding, higher = more signal.
Test [9] addresses Dickkopf-related protein 1 (Homo sapiens) (UniProt O94907). Briefly: DKK1 binders on small-molecule microarrays, primary screen, biochemical, small-molecule microarray, 635 nm fluorescence scan (AID 1106).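 Note: score merges emission near 667 nm with signal to noise over three replicate slides.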 As to conditions: DKK1 binding, higher = more signal.
In test [10] the test system is Inhibin beta A chain (activin A). As to the kind of experiment: INHBA (activin A) binders on microarrays, primary screen, biochemical, small-molecule microarray, 635 nm fluorescence scan (AID 1107).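 Note: mouse activin A protein probed at 4.33 µg/mL on printed slides; score merges bound-protein fluorescence near 667 nm with spot signal-to-noise.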 To be noted: small-molecule microarray binding, higher = more signal.

Sequence of Dickkopf-related protein 1 (Homo sapiens) (O94907 whole entry, looked up): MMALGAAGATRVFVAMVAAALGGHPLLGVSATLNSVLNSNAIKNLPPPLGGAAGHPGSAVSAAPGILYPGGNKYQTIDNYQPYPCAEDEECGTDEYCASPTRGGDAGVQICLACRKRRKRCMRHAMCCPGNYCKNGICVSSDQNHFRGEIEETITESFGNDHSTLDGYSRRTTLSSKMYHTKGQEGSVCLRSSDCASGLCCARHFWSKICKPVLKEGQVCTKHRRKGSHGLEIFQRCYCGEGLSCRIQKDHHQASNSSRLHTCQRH
Sequence of Fibroblast growth factor 10 (Homo sapiens) (O15520 whole entry, looked up): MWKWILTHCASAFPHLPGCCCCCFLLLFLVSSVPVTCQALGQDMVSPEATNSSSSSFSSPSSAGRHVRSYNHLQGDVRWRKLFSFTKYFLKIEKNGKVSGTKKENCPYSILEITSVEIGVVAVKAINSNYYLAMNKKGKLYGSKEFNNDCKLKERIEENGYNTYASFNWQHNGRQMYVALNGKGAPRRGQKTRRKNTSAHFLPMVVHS
Sequence of Epidermal growth factor receptor (Homo sapiens) (P00533 whole entry, looked up): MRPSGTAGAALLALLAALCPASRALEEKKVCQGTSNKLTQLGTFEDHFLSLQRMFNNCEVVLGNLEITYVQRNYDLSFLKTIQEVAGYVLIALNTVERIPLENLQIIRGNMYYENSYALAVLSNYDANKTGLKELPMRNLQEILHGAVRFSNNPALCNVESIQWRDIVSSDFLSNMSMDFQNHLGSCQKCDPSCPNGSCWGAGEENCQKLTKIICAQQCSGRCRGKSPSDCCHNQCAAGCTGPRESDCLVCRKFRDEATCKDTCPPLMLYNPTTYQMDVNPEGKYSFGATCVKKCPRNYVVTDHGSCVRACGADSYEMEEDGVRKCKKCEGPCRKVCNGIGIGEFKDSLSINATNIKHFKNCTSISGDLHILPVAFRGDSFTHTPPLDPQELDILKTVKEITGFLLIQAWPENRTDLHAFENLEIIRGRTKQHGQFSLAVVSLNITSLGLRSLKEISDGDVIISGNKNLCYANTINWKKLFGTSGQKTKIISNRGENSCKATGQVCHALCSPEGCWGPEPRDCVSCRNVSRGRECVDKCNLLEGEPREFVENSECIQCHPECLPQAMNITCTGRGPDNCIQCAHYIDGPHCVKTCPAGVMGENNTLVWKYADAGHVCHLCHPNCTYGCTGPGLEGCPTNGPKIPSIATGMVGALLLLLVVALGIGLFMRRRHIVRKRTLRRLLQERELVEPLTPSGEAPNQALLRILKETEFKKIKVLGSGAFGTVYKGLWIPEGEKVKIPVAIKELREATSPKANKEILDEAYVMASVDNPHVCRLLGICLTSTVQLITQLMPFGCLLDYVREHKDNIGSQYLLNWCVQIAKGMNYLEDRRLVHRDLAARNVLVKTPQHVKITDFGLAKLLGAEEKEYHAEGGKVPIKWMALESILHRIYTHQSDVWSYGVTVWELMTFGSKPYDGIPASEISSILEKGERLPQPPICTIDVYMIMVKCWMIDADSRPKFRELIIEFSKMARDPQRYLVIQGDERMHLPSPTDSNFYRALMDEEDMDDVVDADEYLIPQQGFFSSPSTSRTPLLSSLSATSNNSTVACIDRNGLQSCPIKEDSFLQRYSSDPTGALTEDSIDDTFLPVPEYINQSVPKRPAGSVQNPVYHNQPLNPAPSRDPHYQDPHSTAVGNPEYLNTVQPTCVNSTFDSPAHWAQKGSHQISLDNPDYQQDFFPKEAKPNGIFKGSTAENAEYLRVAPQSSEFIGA
Sequence of Follistatin-related protein 3 (Homo sapiens) (O95633 whole entry, looked up): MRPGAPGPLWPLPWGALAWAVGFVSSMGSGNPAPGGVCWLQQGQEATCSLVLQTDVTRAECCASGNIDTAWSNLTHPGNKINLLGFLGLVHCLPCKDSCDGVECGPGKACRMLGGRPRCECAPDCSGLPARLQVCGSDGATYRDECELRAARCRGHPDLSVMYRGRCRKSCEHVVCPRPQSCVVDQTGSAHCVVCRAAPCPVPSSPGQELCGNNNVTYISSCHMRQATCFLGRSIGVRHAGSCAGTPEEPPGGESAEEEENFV

Regarding `CCOC(=O)C1=CCC(c2ccco2)N(S(=O)(=O)c2ccc(C)cc2)C1` (stereo not given), the composite z-score was 1.04 in test [1]; 0.363 in test [2]; -0.0042 in [3]; 1.12 in test [5]; 1.3 in test [6]; 0.422 in test [7]. Further, the figures for the composite z-score in [8], in test [9] and in [10] were 1.22, 0.49 and 1.35, respectively. Besides, in test [4], the z-score is 0.0407 (inactive).
As to `CCCNC(=O)[C@@]1(Sc2ccc(C)cc2)CC(=O)N(C(C)C)[C@@H]1c1ccc(CO)cc1I`, the composite z-score in [1] was 0.0404; in [2], 0.832; in [3], 1.37; in test [5], -0.72; in [6] it was -1.33; in test [7] it was -1.71. The composite z-score in test [8] is -1.35; in test [9] it was -2.76; in test [10], 0.448. Further, in test [4], the z-score is -0.0862 (inactive).
Consider `CN(C)C(=O)[C@@]1(Cc2ccccc2)COC(c2ccc(OCCCO)cc2)=N1`, for which the composite z-score in [1] was 0.429; in [2], -0.246; in [3] it was -0.0283; in [5], -0.304; in test [6] it was 0.792; in [7], 0.197. In addition, the composite z-score was -0.718 in [8], -0.59 in test [9] and -0.512 in [10]. For the same compound, the z-score in test [4] was -0.781 (inactive).
As to `COCCCNC(=O)[C@@H]1c2ccccc2C(=O)N(C2Cc3ccccc3C2)[C@H]1c1ccc(CO)cc1`, the composite z-score in test [1] was 0.122; in [2], 0.299; in test [3] it was 0.186; in test [5], 0.639; in test [6], 1.04; in test [7], 0.172. The composite z-score worked out at 0.121 in [8], 0.447 in [9] and 0.952 in test [10]. Also, the z-score in [4] is 0.0141 (inactive).
As to `CC(C)C[C@@H]1NC(=O)[C@H]2C[C@@H](C(=O)NCCCCCN)[C@@H](c3cccc(OCCO)c3)N2C1=O`, the composite z-score in test [1] was 0.481; in [2], 0.206; in [3], 0.235; in [5], -0.361; in test [6], -0.389; in test [7] it was 0.125. Moreover, the composite z-score in test [8] is -0.348; in test [9], 0.183; in test [10], -0.762. In addition, the z-score in test [4] was -1.76 (inactive).
In the case of `COCCOC(=O)N1C(=O)[C@@]2(c3cc(C#CC4=CCCCC4)ccc31)[C@H](C(=O)N1CCCCCCC1)[C@H]1C(=O)O[C@H](c3ccccc3)[C@H](c3ccccc3)N1[C@@H]2c1ccc(OCCO)cc1`, the composite z-score came out at 1.23 in test [1]; 0.977 in test [2]; 0.734 in test [3]; 1.03 in test [5]; 1.17 in test [6]; 0.825 in test [7]. Further, the results for the composite z-score in test [8], in test [9] and in test [10] were 1.23, 0.835 and 1.43, respectively. Further, the z-score in [4] is -0.611 (inactive).
Take `CN1C(=O)C2C(C1=O)C1C=C(CCCO)C2C(C2CC2)N1Cc1cc2c(cc1Br)OCO2` (stereo not given): the composite z-score in [1] is 0.553; in test [2], -0.272; in test [3] it was 0.288; in test [5], 0.357; in test [6] it was 0.963; in test [7], -0.0564. Besides, the composite z-score was -0.0617 in test [8], 0.107 in test [9] and 1.36 in test [10]. The z-score in test [4] is -0.0854 (inactive).
Consider `COCCOC(=O)N1C(=O)[C@@]2(c3cc(C#CCNC(N)=O)ccc31)[C@H](c1ccc(O)cc1)N1[C@H](c3ccccc3)[C@H](c3ccccc3)OC(=O)[C@H]1[C@@H]2C(=O)N1CCN(c2ncccn2)CC1`, for which the composite z-score in test [1] came to 1.55; in test [2] it was 0.607; in [3], 0.762; in test [5], 0.811; in [6], 0.907; in test [7] it was 0.279. Besides, the composite z-score in [8] stood at 0.751; in test [9], 0.0805; in [10], 0.311. Also, the z-score in test [4] is 0.41 (inactive).
With `CCOC(=O)C1=C[C@@H](C(C)(C)C)N(S(=O)(=O)c2ccc(C)cc2)[C@H]1c1ccc(C)cc1`, the composite z-score in test [1] came out at 0.772; in [2], 0.46; in [3] it was 0.517; in test [5], 1.3; in [6], 0.995; in [7] it was 0.78. Moreover, the composite z-score in test [8] stood at 1.26; in [9] it was 0.541; in test [10] it was 0.516. For the same compound, the z-score in test [4] was -0.598 (inactive).
In the case of `COc1cc2c(cc1OC)CN(C(=O)[C@@H]1[C@H]3C(=O)O[C@H](c4ccccc4)[C@H](c4ccccc4)N3[C@H](c3ccc(O)cc3)[C@@]13C(=O)Nc1ccc(C#CCCO)cc13)CC2`, the composite z-score in [1] was 0.552; in [2], -0.0984; in [3], 0.562; in [5], 1.19; in test [6] it was 0.422; in test [7], -0.0629. Further, the composite z-score in [8] worked out at 0.547; in [9] it was 0.755; in [10], 0.924. Also, the z-score in test [4] was -0.117 (inactive).
For `COc1cc2c(cc1O)C(c1cccs1)N(Cc1sc3ccccc3c1Cl)CC2` (stereo not given), the composite z-score in [1] amounted to 1.33; in [2], 0.525; in test [3], 0.179; in test [5] it was 1.46; in [6] it was 1.36; in [7], 0.495. Further, the results for the composite z-score in [8], in [9] and in test [10] were 1.41, 0.726 and 0.816, respectively. In test [4], the z-score was -0.861 (inactive).
As for `CCOC(=O)C[C@H]1[C@H](OC(=O)c2cc3ccccc3oc2=O)[C@@H](NC(=O)c2ccc3ccccc3c2)c2cc(OCCCO)ccc2N1C(=O)Cc1ccc(OC)cc1`, the composite z-score is 0.571 in test [1]; -0.0385 in test [2]; -0.0886 in test [3]; 0.576 in test [5]; 0.162 in test [6]; 0.34 in test [7]. The composite z-score was 1.18 in [8], 0.427 in test [9] and 0.237 in [10]. Further, the z-score in [4] is -0.239 (inactive).
Take `C=CCNC(=O)[C@H]1[C@@H]2C(=O)O[C@@H](c3ccccc3)[C@@H](c3ccccc3)N2[C@@H](c2ccc(O)cc2)[C@]12C(=O)N(C(=O)OCCOC)c1ccc(C#CCC(C(=O)OC)C(=O)OC)cc12`: the composite z-score in test [1] came to 1.37; in [2], 0.119; in [3], 0.236; in test [5], 1.1; in [6], 1.19; in test [7], 0.564. In addition, the composite z-score in [8] came to 0.914; in [9] it was 0.641; in test [10], 0.23. Further, the z-score in [4] is 0.173 (inactive).
Regarding `C=C(C(=O)CC[C@H](OC(=O)c1ccccc1-c1ccccc1C(=O)O)c1ccccc1OCCO)C(C)C`, the composite z-score was 1.01 in [1]; -0.175 in test [2]; -0.459 in test [3]; 0.238 in [5]; 0.304 in [6]; -0.388 in test [7]. Further, the composite z-score in test [8] was 0.176; in test [9] it was 0.273; in test [10] it was 1.16. Also, the z-score in test [4] is -0.456 (inactive).
